G9a block: inhibitors of human histone lysine methyltransferase G9a; AID 504332; 8.8% of 350,000 active; Potency, µM (titrated, usually from 102 µM), hits mostly inhibitors; G9a H3K9 monomethylation, AlphaScreen, 2 h; Q96KQ7; also: nearly all actives have a fitted effect of over 75% in size
Target sequence (Q96KQ7 913-1193 limits assumed): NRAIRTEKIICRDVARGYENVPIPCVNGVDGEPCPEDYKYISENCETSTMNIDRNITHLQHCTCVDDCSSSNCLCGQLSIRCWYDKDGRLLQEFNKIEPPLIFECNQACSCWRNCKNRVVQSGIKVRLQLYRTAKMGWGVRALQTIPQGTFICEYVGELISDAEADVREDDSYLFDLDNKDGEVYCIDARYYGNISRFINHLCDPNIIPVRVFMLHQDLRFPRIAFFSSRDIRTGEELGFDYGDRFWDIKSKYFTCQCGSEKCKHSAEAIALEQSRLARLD
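Enzyme 20 nM + cpd, 15 min RT; add b-H3K9 pep 500 nM / SAM 20 uM; 2 h RT; anti-H3K9me1 Ab 0.5 ug/mL + SA donor / anti-rabbit acceptor beads 20 ug/mL each, 10 min; AlphaScreen read.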
HP1b chromo inh: blocks HP1-beta chromodomain binding to methylated histone tails. P83916. AlphaScreen HP1-beta / biotin-H3K9me3 peptide binding. Potency, µM (doses to about 114 µM), hits mostly inhibitors. 0.56% of 390,000 active. AID 540317; also: nearly all actives have a fitted effect of over 70% in size
Target sequence (P83916 whole entry, looked up): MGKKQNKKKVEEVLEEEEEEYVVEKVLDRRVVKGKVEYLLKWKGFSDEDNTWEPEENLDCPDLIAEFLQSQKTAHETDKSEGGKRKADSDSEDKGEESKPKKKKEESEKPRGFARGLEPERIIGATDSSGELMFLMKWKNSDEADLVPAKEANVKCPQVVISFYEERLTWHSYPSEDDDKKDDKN
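AlphaScreen: HP1-beta (50 nM) preformed 30 min with biotin-H3(1-18)K9me3 peptide (50 nM) in PBS pH 7.4, 0.01% Tween-20. Compound added for 30 min at RT, then streptavidin donor/nickel chelate acceptor beads (10 ug/mL) for 30 min.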
BAZ2B inh: inhibitors of human BAZ2B bromodomain | AlphaScreen BAZ2B-H3K14Ac peptide displacement | 4.4% of 360,000 active | Potency, µM (doses to about 114 µM), usual class: inhibitors | Q9UIF8 | AID 504333; also: nearly all actives have a fitted effect of over 60% in size
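Complex of BAZ2B and biotin-H3K14Ac (50 nM apiece) forms over 30 min at RT, then faces library compounds up to 110 uM for another 30 min; AlphaScreen beads added, 20 min dark incubation, luminescence read.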
Sfp PPTase inh: inhibitors of Bacillus subtilis Sfp phosphopantetheinyl transferase; Q9F4F7; Biochemical Sfp PPTase activity, qHTS; 3.5% of 310,000 active; Potency, µM, hits mostly inhibitors;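 also: the enzyme is Sfp with the accession as filed and its product quenches rhodamine fluorescence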
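Fluorescence-quenching assay with 15 nM Sfp, 5 uM rhodamine-CoA and 12.5 uM BHQ-2-labelled ybbR peptide in pH 7.6 Hepes/MgCl2 buffer. Enzyme was pre-incubated with compound for 15 min at room temperature. Rate was taken from the 30-min fluorescence change (525/598 nm).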
JMJD2A Tudor: inhibitors of human JMJD2A Tudor domain; 4.4% of 390,000 active; O75164; AlphaScreen JMJD2A-Tudor / H3K4me3 peptide binding; Potency, µM (titrated, usually from 114 µM), hits mostly inhibitors; AID 504339; also: nearly all actives have a fitted effect of over 50% in size
ALOX12 inh: ALOX12 (human) lipoxygenase inhibition | P18054 | purified 12hLO, xylenol orange hydroperoxide absorbance | Potency, µM (top dose mostly 108 µM), actives largely listed as inhibitors | 1.1% of 580,000 active
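Purified human 12hLO (150 nM final) in 25 mM Hepes, 0.01% Triton X-100, pH 7.0 was preincubated 15 min at room temperature with compound. Then 40 uM arachidonic acid was added, 30 min. Hydroperoxide was read by Fe-XO absorbance ratio 573/405 nm.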
Numbers stand for hits; i = inactive; ? = inconclusive; nt = no result shown; ! = a repeat was not active; [ ] = remark or other dose. Most compounds without a hit are left out; they make up all but 8.7% or so of the library. Calls follow the shape of the dose curve; as a rule, active = well fitted curve in the direction sought with a large enough effect; inconclusive = small, poorly fitted or top-dose-only effect, or another doubt; inactive = no such curve, though single readings can be large; an effect the other way counts as inactive or inconclusive.

SMILES	G9a block	HP1b chromo inh	BAZ2B inh	Sfp PPTase inh	JMJD2A Tudor	ALOX12 inh
COc1cc(/C=C2\CC/C(=C\c3cc(OC)c(O)c(OC)c3)C2=O)cc(OC)c1O	2.5µM	?	50µM	45µM	45µM	20µM
O=C(O)c1cc(Br)ccn1	15.8µM	i	nt	35.5µM	3.16µM	i
CCOC(=O)N1CCC(NC(=O)c2ccccc2C(=O)O)CC1	i	i	i	i	i	i
Cc1ccc(-c2nnn(CC(=O)N(Cc3cccs3)C(C(=O)NC(C)(C)C)c3ccc(C)o3)n2)o1 (stereo not drawn)	?	i	i	i	i	i
COc1cc(-c2nc3ccccn3c2/N=C/c2ccc(F)cc2)ccc1O	35.5µM	?	?	50.1µM	?	i
COc1ccccc1N(CC(O)Cn1cnc2ccccc21)S(=O)(=O)c1ccc(C)cc1 (stereo not drawn)	nt	nt	nt	nt	nt	i
CCc1nn(-c2ccccc2)c(N)c1C#N	i	i	i	i	i	i
CC(C)OCC(O)CN1CCNCC1 (stereo not drawn)	?	i	i	i	79µM	?
Cc1ccc(CNC(=O)C2CCN(S(=O)(=O)c3cccs3)CC2)cc1	i	i	i	i	89.1µM	i
O=C1c2cccnc2C(=O)N1C1CCCCC1	i	i	79µM	i	i	i
CC(=O)OCC1=C(C(=O)O)N2C(=O)[C@@H](NC(=O)CSc3ccncc3)[C@H]2SC1	15.8µM!	?	44.7µM	nt	17.8µM	i
C=CC1=C(C)/C(=C/c2[nH]c(Cc3[nH]c(/C=C4\NC(=O)C(C)=C4C=C)c(C)c3CCC(=O)O)c(CCC(=O)O)c2C)NC1=O	nt	nt	nt	39.8µM	nt	nt
O=C1NN(c2ccccc2)C(=O)/C1=C\c1coc2ccc(O)cc2c1=O	i[12.7 µM]	i	i	79µM	i	?
COCCn1nnnc1C1CC2(CCOCC2)C(=O)N1Cc1cccc(F)c1 (stereo not drawn)	nt	nt	nt	nt	nt	i
O=C(O)c1cccc(Nc2ccncc2[N+](=O)[O-])c1	i	i	i	i	20µM	i
O=C(Cc1ccsc1)N1CCc2c([nH]c3ccccc23)C1c1ccccn1 (stereo not drawn)	50µM	i	i	i	?	i
CCOC(=O)c1ccccc1Nc1cn(C(C)=O)c2ccccc12	i[12.7 µM]	i	i	i	i	i
CCC(C)c1ccc(NC(=O)CN(C)CC(=O)Nc2cccc(OC)c2)cc1 (stereo not drawn)	50µM	i	50µM	i	i	i
COc1cc(/C=C2/CCC/C(=C\c3cc(O)c(OC)c(Cl)c3)C2=O)cc(Cl)c1O	35µM	i	?	i	?	i
Cc1nnc(NC(=O)CN2CCN(Cc3ccccc3)CC2)s1	nt	i	i	i	i	i
CC(C)/C=C1\CC/C(=C\c2ccc(N(C)C)cc2)C1=O	i	i	i	i	i	i
CCCCN(CCCC)CCNC(=O)CSCc1ccc(C)cc1	3.55µM	i	50.1µM	?	6.31µM	i
COc1ccccc1NC(=S)NC(=O)Cc1ccccc1	nt	i	nt	nt	i	i
Cc1ccc(OCC(=O)Nc2ccc(N3CCN(S(C)(=O)=O)CC3)cc2)c(C)c1	i	i	i	i	i	i
COC(=O)C1CCN(C(=O)c2cc(-c3ccco3)nc3ccccc23)CC1	nt	?	nt	nt	28µM	?
SMILES	G9a block	HP1b chromo inh	BAZ2B inh	Sfp PPTase inh	JMJD2A Tudor	ALOX12 inh
CCN(CC)c1cc(CCC(=O)NCCN2CCCCCC2)ccn1	nt	nt	nt	nt	nt	i
COc1ccccc1CNC(=O)CSc1ccc(C(=O)Nc2ccccc2OC)cc1[N+](=O)[O-]	i	i	?	50µM	i	i
COC(=O)c1[nH]c2cc(C)ccc2c1NC(=O)CN1CCN(C(=O)c2ccco2)CC1	?	i	?	50.1µM	i	i
COC(=O)c1ccc(NS(=O)(=O)c2c(C)c(C)cc(C)c2C)c(C)c1	nt	nt	nt	nt	nt	i
Cc1cc2nc3n(c(=O)c2n1CC(=O)NC(C)c1ccccc1)CCCCC3 (stereo not drawn)	nt	nt	nt	nt	nt	i
C/C(=N\NC(=O)COc1ccc(C(C)(C)C)cc1)c1ccc(N2CCOCC2)cc1	10µM	i	i	i	i	i
CCOC(=O)c1csc(N/N=C2\CCCc3ccccc32)n1	25µM	i	?	79µM	?	?

Bioassay records (PubChem)
